Screening results from PubChem.
Sampled rows, rich in hits. Any-hit rate of the full collection: about 3.6%.
GPR32 ag – agonists of human resolvin D1 receptor DRV1 (GPR32); CHO-K1 GPR32 beta-arrestin PathHunter luminescence, 90 min; zero percent set by DMSO-only wells; activation, % at 76.9 µM; 48,000 compounds, 2.5% hits; AID 1346428;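 active means activation of at least 60% and not above a set upper limit, about 1 call in 100 departs from these limits; inconclusive means activation of 40% to 60%, or above that upper limit; inactive means activation under 40%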; further: 0% is about no effect
Target sequence (O75388 whole entry, looked up): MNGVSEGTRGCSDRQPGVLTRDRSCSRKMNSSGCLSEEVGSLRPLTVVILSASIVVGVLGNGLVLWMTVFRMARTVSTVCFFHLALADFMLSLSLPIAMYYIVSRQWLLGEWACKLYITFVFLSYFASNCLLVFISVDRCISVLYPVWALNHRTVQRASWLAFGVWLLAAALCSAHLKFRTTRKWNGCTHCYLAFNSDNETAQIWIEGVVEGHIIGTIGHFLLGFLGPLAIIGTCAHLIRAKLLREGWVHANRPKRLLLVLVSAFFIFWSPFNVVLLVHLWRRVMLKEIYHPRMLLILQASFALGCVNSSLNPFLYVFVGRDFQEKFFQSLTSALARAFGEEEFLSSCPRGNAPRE
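CHO-K1 cells stably expressing ProLink-tagged GPR32 and Enzyme Activator-tagged beta-arrestin were seeded at 2,500 cells/well overnight, exposed to compounds for 90 min at 37 °C, then read by beta-Gal complementation chemiluminescence after 1 h detection reagent.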
NTMT1 inh – inhibitors of human N-terminal methyltransferase NTMT1; Potency, µM (top dose mostly 114 µM), for inactives: top-dose activity change, negative = inhibition, most hits filed as inhibitors; Q9BV86; 59,000 compounds, 2.5% hits; NTMT1 MTase-Glo SAH luminescence, purified enzyme;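 further: potency means the concentration at half of the fitted maximal effect; plate controls were DMSO vehicle for no effect and no enzyme for full effect; nearly all actives have a fitted effect of over 65% in size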
Target sequence (Q9BV86 whole entry, looked up): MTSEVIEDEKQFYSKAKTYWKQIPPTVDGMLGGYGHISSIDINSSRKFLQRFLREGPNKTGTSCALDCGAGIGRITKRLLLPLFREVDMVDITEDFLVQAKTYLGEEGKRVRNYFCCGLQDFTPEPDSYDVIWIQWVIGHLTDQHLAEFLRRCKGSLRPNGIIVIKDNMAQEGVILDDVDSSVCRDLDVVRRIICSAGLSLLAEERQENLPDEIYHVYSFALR
TSG101-PTAP inh – inhibitors of HIV-1 PTAP binding to human TSG101, validation. Q99816. Fluorescence polarization, FITC-PTAP peptide/Tsg101, 20 min. Potency, µM (highest dose often 115 µM), hits mostly inhibitors. 44,000 tested, under 10 active; further: potency means the concentration at half of the fitted maximal effect; 0% is about no effect
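The Tsg101 binding domain, at 10 uM final, is mixed with compound and a FITC peptide bearing the PTAP motif (50 nM final). After 20 min at r.t., polarization is measured; actives defined by CRC class, efficacy cut-off 60% inhibition.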
GALC G270D act – enhancers of human galactocerebrosidase G270D mutant activity in cells | Potency, µM (series often up to 57.5 µM), actives largely listed as activators | P54803 | AID 1159614 | 145M-Twi-hGALC-G270D cells (Twitcher mouse brain line with human GALC G270D), HMU-beta-Gal fluorescence, 48 h | 45,000 compounds, 0.1% hits; further: potency means the concentration at half of the fitted maximal effect; 0% is about no effect; nearly all actives have a fitted effect of over 65% in size
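Fluorescence readout: HMU-β-gal cleavage by mutant GALC (0.1 mM final, citrate/phosphate pH 5.2 with 1 mg/mL taurocholate), stopped with carbonate/bicarbonate plus Triton X-100. Cells: murine Twitcher 145M-Twi expressing human G270D GALC; qHTS for activators.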
B2AR arrestin ag – agonists recruiting beta-arrestin to human beta2-adrenergic receptor; P07550; 44,000 tested, under 10 active; Potency, µM (doses to about 46.1 µM), actives largely listed as activators; AID 1347077; HTLA Tango cells, beta-arrestin recruitment, luciferase luminescence, 18 h;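 further: potency means the concentration at half of the fitted maximal effect; 0% = DMSO and full agonism = EC100 isoproterenol or metaproterenol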
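Tango cells expressing recombinant beta2-AR and beta-arrestin were treated with compounds (up to 46 microM titration) in DMEM with 1% FBS for 18 hr at 37 degrees C. Beta-arrestin recruitment drove tTA-dependent luciferase, read by luminescence; curves were fitted and classed.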
GALK inh – inhibitors of human galactokinase (GALK); P51570; recombinant GALK, Kinase-Glo ATP luminescence, 1 h; Potency, µM (titrated, usually from 57.5 µM), inactives show top-dose activity, negative = inhibition, most hits filed as inhibitors; 44,000 tested, under 10 active; AID 1347072;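 further: plate controls were full GALK reaction for no effect and reaction lacking GALK for full effect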
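Reactions with and without enzyme served as controls. GALK at 5 nM phosphorylates 100 uM galactose using 35 uM ATP (HEPES pH 8.0, Mg2+) for 1 h at RT, with luminescence read 10 min after adding Kinase-Glo Plus.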
Numbers without * were called inactive; i = inactive; u = inconclusive; x = no result shown; ! = not confirmed by another sample; [ ] = dose if it differs, or a comment. Unless noted, the call rests on the fitted dose curve; in most records, active means well fitted curve in the direction sought with a large enough effect; inconclusive means small, poorly fitted or top-dose-only effect, or another doubt; inactive means no such curve, though single readings can be large; an effect the other way counts as inactive or inconclusive.

SMILES	GPR32 ag	NTMT1 inh	TSG101-PTAP inh	GALC G270D act	B2AR arrestin ag	GALK inh
Cc1ccc(F)c(NC(=O)Nc2ccc3snnc3c2)c1	68*	-2%	i	i	i	5%
Oc1ccc(Nc2ccccc2F)c2cccnc12	x	28µM*	x	x	x	x
Cc1cccc(C(=O)Nc2ccc(N3CC=C(c4ccccc4C)CC3)c(C(=O)O)c2)c1	10	40µM*	i	i	i	0%
O=C1Cc2cc(S(=O)(=O)N3CCN(c4ccc(CO)cc4)CC3)ccc2N1	x	50µM*	x	x	x	x
CC1CCN(c2ccc(NC(=O)c3cccc(Cl)c3)cc2C(=O)O)CC1	2	45µM*	i	i	i	3%
NC(=O)C1CCN(c2nc(-c3ccc(OC(F)(F)F)cc3)cs2)CC1	x	-10%	x	x	x	x
COC(=O)c1cc(NC(=O)c2ccc3c(c2)NC(=O)c2ccccc2S3)cc(C(=O)OC)c1	-18	u	i	i	i	-1%
CN1CCN(c2cccc(Nc3nn4c(=O)c5ccc(F)cc5nc4s3)c2)CC1	x	-5%	x	x	x	x
CC1(C)Cc2c(sc(NC(=S)NC(=O)c3ccccc3)c2C(=O)O)CO1	x	79µM*!	x	x	x	x
CC1CCN(C(=O)c2cc(-c3cccc(Cl)c3)on2)CC1	28	x	i	x	i	6%
COc1ccc(S(=O)(=O)N2CCC[C@H]2C(=O)Nc2cc(C)cc(C)c2)cc1	x	-3%[57.5 µM]	x	x	x	x
COc1ccc2[nH]cc(CCNC(=O)Nc3ccccc3)c2c1	67*	-4%	i	i	i	-1%
Cc1ccc(CN(C(=O)c2ccc(C(C)(C)C)cc2)c2ccccn2)o1	1	-13%	i	i	i	0%
Oc1c(C(c2ccc(Cl)cc2Cl)N2CCN(Cc3ccccc3)CC2)sc2nc(-c3ccco3)nn12 (stereo not drawn)	-8	3%	i	i	i	-4%
Cc1ccc(C2N=C(Nc3nc4ccccc4o3)NC3=C2C(=O)CCC3)s1 (stereo not drawn)	x	8%	x	x	x	x
Cc1ccc2nc(-c3c[nH]c4ccccc34)c(Nc3ccccc3C)n2c1	-9	-8%	i	i	i	2%
CCOc1ccc(-c2nnc(SCC(=O)c3ccc(F)cc3)n2-c2ccccc2)cc1	-12	3%	i	i	i	10%
Nc1ncnc2c1c(-c1cccc(OCc3ccccc3)c1)cn2C1CC(CN2CCCC2)C1 (stereo not drawn)	x	13µM*	x	x	x	x
Cc1cnc(-c2ccccc2N(C)C)nc1NCc1ccc(-c2cccnc2)cc1	x	-10%	x	x	x	x
CC1=CC(=O)C[C@H]2[C@@H]1CC[C@@H](C)[C@]21CO[C@H](c2ccoc2)C1=O	x	12%[29.8 µM]	x	x	x	x
COc1ccccc1N1CCN(CC(O)COc2cccc3ccccc23)CC1 (stereo not drawn)	97*!	u	x	i	x	x
O=C(NCC(c1cccs1)S(=O)(=O)c1cccs1)c1ccc(Cl)cc1 (stereo not drawn)	100*	-3%	i	i	i	-3%
CCCCN(CCCC)c1nc(-c2ccccc2)nc2ccccc12	110*	u	i	i	i	-3%
O=C1Nc2ccc(C(=O)c3ccco3)cc2/C1=C/c1cc(Cl)c(O)c(Cl)c1	x	4µM*	x	x	x	x
O=C(NCc1ccc(Cl)cc1)C1CCC(CNS(=O)(=O)c2ccccc2)CC1 (stereo not drawn)	83*	-24%	i	i	i	2%
SMILES	GPR32 ag	NTMT1 inh	TSG101-PTAP inh	GALC G270D act	B2AR arrestin ag	GALK inh
COc1ccc2c(c1)C=C1Cn3c-2c(C2CCCCC2)c2ccc(cc23)C(=O)NS(=O)(=O)N(C)CCOCCN(C)C1=O	x	45µM*	x	x	x	x
O=C(COc1ccc(Cl)cc1)NCCc1csc(-c2ccc(F)cc2)n1	109*	21%	i	i	i	2%
Cc1oc2ccc(O)c(CN3CCCC3)c2c1C(=O)Nc1ccc(C(C)C)cc1	118*	x	i	x	i	4%
CC(C)(C)OC(=O)N[C@@H](Cc1ccc(O[S+](=O)([O-])c2cccnc2)cc1)C(=O)N1CCN(c2ccccc2)CC1	x	2%[57.5 µM]	x	x	x	x
O=C(c1ccc(Br)cc1)N1CCC(c2nc3ccccc3s2)CC1	42	9%	i	i	i	2%
O=C(NCCc1ccccc1)C1CCN(c2nc(-c3ccc(Br)cc3)cs2)CC1	x	5µM*	x	x	x	x
Cc1cccc(C#Cc2cc(F)cc(C#N)c2)n1	x	1%[57.5 µM]	x	x	x	x
Cc1cccc(NC(=O)CSc2nc3ccc(NC(=O)CCc4ccccc4)cc3s2)c1	30	14%	i	i	i	-1%
COC(=O)C1=CO[C@@H](O[C@@H]2O[C@H](COC(=O)/C=C/c3cc(OC)c(O)c(OC)c3)[C@@H](O)[C@H](O)[C@H]2O)[C@@H]2C(CO)=CC[C@H]12	x	11%[12.6 µM]	x	x	x	x
O=S(=O)(Cc1ccc(Cl)c(Cl)c1)Nc1nnc(-c2ccncc2)s1	x	14%	x	x	x	x
O=[S+]([O-])(Nc1ccccc1)c1ccc(NCc2cccc(C(F)(F)F)c2F)cc1	x	2%	x	x	x	x
CC(=O)O[C@H]1C[C@@H]2[C@]3(CC[C@]4(C)[C@@H](C5(C)CCC(C(C)(C)O)O5)[C@@H](O)C[C@@]24C)C[C@@]32CC[C@H](O[C@@H]3OC[C@@H](O)[C@H](O)[C@H]3O)C(C)(C)[C@H]12 (stereo partly drawn)	x	20%[12.6 µM]	x	x	x	x
CC(O)C1NC(=O)C2CCCN2C1=O (stereo not drawn)	x	-10%	x	x	x	x
CCCCNC(=O)Nc1ccc2c(c1)N(C)C(=O)c1ccccc1S2	-9	89µM*	i	i	i	3%
COc1ccccc1N1CCN(c2ncnc3c2nc2n3CCCC2)CC1	63*	u	i	i	i	-1%
CCCCn1c(NCc2cc(Br)ccc2O)nc2ccccc21	u	5%	i	i	i	-1%
C=C1CC[C@@H]2[C@](C)(CC[C@H](O)[C@@]2(C)CCC=C(C)C)[C@@H]1Cc1c[nH]c2ccccc12	x	3%[29.8 µM]	x	x	x	x
COC(=O)c1c(NC(=O)COc2c(C)cccc2C)sc2c1CCCC2	6	1%	i	i	i	2%
CN(C)CCOc1ccc(-c2nc(-c3ccc4c(c3)CC/C4=N/O)c(-c3ccncc3)[nH]2)cc1	x	25µM*	x	x	x	x
